Measured values as given in PubChem BioAssay AID623877 (Johns Hopkins Ion Channel Center, 2012).
About 1,000 (0.29%) of roughly 340,000 compounds were called active.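 How the source made its calls: active means fluorescence-ratio B-score plate-corrected deviation score at least 3 library SD below zero, with starting fluorescence score within 5 deviations; inactive means the rest.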 For the sample, actives were picked, then their nearest neighbours and some compounds at random.

target: Anoctamin-1 (Mus musculus) (UniProt Q8BHY3); assay: TMEM16A chloride channel activators or potentiators, primary screen, cell-based, HTS (AID 623877); conditions: HEK293 TMEM16A/YFP-H148Q/I152L, iodide quench fluorescence, at 10 µM; active compounds read low;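 on B-score: channel opened by trigger with iodide after compound preincubation; score built on the fluorescence ratio of max minus min over baseline; more negative score means more quench and so TMEM16A activation or potentiation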
Sequence (Q8BHY3 whole entry, looked up): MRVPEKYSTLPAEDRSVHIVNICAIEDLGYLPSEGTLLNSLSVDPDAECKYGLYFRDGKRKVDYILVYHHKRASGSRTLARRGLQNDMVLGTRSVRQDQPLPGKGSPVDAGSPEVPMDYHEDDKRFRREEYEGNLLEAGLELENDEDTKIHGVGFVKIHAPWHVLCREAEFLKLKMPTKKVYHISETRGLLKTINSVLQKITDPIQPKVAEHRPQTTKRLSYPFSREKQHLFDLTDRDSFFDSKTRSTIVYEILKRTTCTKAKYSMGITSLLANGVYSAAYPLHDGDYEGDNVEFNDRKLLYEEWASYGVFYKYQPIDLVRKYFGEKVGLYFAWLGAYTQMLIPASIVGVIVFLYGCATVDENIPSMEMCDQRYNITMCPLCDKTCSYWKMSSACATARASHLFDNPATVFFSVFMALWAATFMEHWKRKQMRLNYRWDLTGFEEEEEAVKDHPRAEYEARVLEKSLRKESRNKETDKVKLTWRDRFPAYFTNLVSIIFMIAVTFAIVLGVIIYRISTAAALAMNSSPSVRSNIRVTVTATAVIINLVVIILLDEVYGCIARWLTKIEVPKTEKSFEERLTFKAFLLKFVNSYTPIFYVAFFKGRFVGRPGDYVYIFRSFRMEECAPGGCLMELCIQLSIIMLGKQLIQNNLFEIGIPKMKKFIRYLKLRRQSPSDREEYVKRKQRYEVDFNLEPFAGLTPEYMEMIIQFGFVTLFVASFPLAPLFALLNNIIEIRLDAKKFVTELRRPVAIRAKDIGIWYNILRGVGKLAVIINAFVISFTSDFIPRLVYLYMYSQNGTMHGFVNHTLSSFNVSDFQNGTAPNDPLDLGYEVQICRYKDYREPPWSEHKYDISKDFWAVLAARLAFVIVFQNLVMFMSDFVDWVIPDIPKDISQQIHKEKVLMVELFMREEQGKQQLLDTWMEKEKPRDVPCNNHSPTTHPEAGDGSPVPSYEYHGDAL

Compound	B-score
CN(C(=O)c1cccc(NC(=O)Cc2ccc(NC(=O)C3CCCN(C(=O)C4CCCC4)C3)cc2)c1)C1CCC1 (stereo unspecified)	inactive
Cc1cc(=O)n2nc(N3CCCC3C(=O)NCCCN3CC(C)CC(C)C3)sc2n1 (stereo unspecified)	-18.1 (active)
C=CC[C@H](CC(=O)OC(C)(C)C)C(=O)OC[C@H]1CCCN1C(=O)[C@H](CC=C)CC(=O)N(CCO)Cc1ccccc1	-5.89 (active)
COCCNC(=O)CSc1nc2c(n1-c1ccccc1)CCCC2	inactive
COC(=O)c1ccc(C(NC(=O)OCc2ccccc2)/C(F)=C/[C@@H](C)C(=O)O)cc1 (stereo partly specified)	inactive
CCc1ccc(NC(=O)Cn2nnc(C(=O)NCc3ccc(OC)cc3)c2N)cc1	-25.9 (active)
Cc1nc(SCC(=O)NC2CCCC2)[nH]c(=O)c1C	inactive
CN(CCC(=O)Nc1cc(S(=O)(=O)N(C)C)ccc1Cl)CC(=O)Nc1ccc(F)cc1	inactive
Nn1c(SCC(=O)NC(=O)NC2CCCC2)nnc1-c1ccccc1F	inactive
O=C(CN1CCCSc2ccccc21)N1CCN(S(=O)(=O)c2ccccc2)CC1	inactive
CCCOC(=O)CC1C(=O)NCCN1Cc1ccc(F)cc1 (stereo unspecified)	inactive
N#CCSc1nn(-c2ccc(F)cc2)c(=S)s1	inactive
C=CCN(CC=C)CCOc1ccccc1[N+](=O)[O-]	inactive
O=c1[nH]c(=S)[nH]c(O)c1/C=C1\C=Nc2ccccc21	inactive
O=C(CN1CCCSc2ccccc21)N1CCN(S(=O)(=O)c2cccc(F)c2)CC1	-45.3 (active)
Cc1ccc(CCNC(=O)C2CCN(S(=O)(=O)N3CCCC3)CC2)cc1	inactive
O=C(NCc1ccco1)C1CCCN(S(=O)(=O)c2ccccc2)C1 (stereo unspecified)	inactive
COc1ccc(CCCc2nnc(SCc3nc4ccccc4c(=O)[nH]3)n2C)cc1	inactive
CCOCCCNC(=S)N1CCC(NC(=O)C2CCCCC2)CC1	inactive
CCNC(=O)N1CCCC(C(=O)c2ccc(-c3ccccc3)cc2)C1 (stereo unspecified)	inactive
O=C(COc1ccc(NC(=O)c2ccccc2[N+](=O)[O-])cc1)c1ccc(F)cc1	inactive
CCOC(=O)C1(Cc2ccc(O)cc2)NC(c2ccccc2F)C2C(=O)N(C)C(=O)C21 (stereo unspecified)	inactive
COc1cc(C(=O)Nc2oc(-c3ccccc3)c(-c3ccccc3)c2C#N)cc(OC)c1OC	inactive
CC1C(=O)NC(=O)C1c1ccccc1 (stereo unspecified)	inactive

Compound	B-score
N#Cc1c(NC(=O)CCCN2C(=O)c3ccccc3C2=O)oc(-c2ccccc2)c1-c1ccccc1	-21.8 (active)
Cc1ccc(CNC(=O)c2cccnc2Cl)cc1	inactive
Cc1ccc(NS(=O)(=O)c2ccc3c(c2)oc(=O)n3C)c(C)c1	inactive
CCCOc1ccc(Cn2c(O)cc(=O)[nH]c2=O)cc1	inactive
O=C(NCCN1CCCC(O)C1)c1cc(COc2c(F)cccc2F)on1 (stereo unspecified)	inactive
CCOc1cc(C(=O)N(Cc2ccccc2)c2ccc(C)cc2)ccc1OCC(=O)N1CCOCC1	inactive
Cc1cc(C)c2c(c1)cc(C)c1nnc(SCC(=O)Nc3cc(C)on3)n12	inactive
COc1ccc(C(=O)OCC(=O)NCC2CCCCC2)cc1S(=O)(=O)N1CCCc2ccccc21	inactive
C#CCOCCOCCOCCNc1nc(N2CCN(C(=O)C(Cc3ccc(O)cc3)n3cc(C(N)CC(C)C)nn3)CC2)nc(N2CCN(C(=O)C(Cc3ccc(O)cc3)n3cc(C(N)C(C)CC)nn3)CC2)n1 (stereo unspecified)	inactive
Cc1ccccc1NC(=O)c1nn(-c2ccc(F)c(F)c2)ccc1=O	inactive
C/C=C/C(=O)OCc1csc(CC(=O)Nc2ccccc2C)n1	inactive
O=C(NCCCc1ccccc1)c1cc(COc2c(F)cccc2F)on1	inactive
O=C(CCc1nnc2ccc(NCCCN3CCCC3=O)nn12)NCc1ccccc1Cl	inactive
O=C(Nc1cccc([N+](=O)[O-])c1)Nn1cnnc1	inactive
Cc1cc(-c2ccc(C)c(S(=O)(=O)Nc3ccc(S(N)(=O)=O)cc3)c2)on1	inactive
Cc1ccc(S(=O)(=O)Nc2nc(C)cc(-n3nc(C)cc3C)n2)cc1	inactive
CCN(CCCCOC(=O)c1ccc(OC)c(OC)c1)C(C)Cc1ccc(OC)cc1 (stereo unspecified)	-9 (active)
O=C(CSc1ccccn1)N1CCN(S(=O)(=O)c2ccc(Cl)cc2)CC1	inactive
COc1ccc(S(=O)(=O)N2CCCCCC2)cc1C(=O)N(C)Cc1cccc(OC)c1OC	-5.67 (active)
COC1=C/C(=C/c2c(N)n3nc(CC(=O)N4CCOCC4)sc3nc2=O)C=CC1=O	-12.3 (active)
CC(C)CCN1CCN(Cc2ccc(C(F)(F)F)cc2)CC1CCO (stereo unspecified)	inactive
COc1ccc(NC(C(=O)Nc2cccc(C(C)=O)c2)c2ccccc2)cc1 (stereo unspecified)	inactive
C=CC(COCc1ccccc1)N(CC(=O)OC)S(=O)(=O)c1cc(Br)ccc1OC (stereo unspecified)	inactive
CCC(C)n1[nH]c(=O)c2c(C)cc(C)nc21 (stereo unspecified)	-6.98 (active)

Compound	B-score
Cc1ccc2nc(N3C(=O)C(O)=C(C(=O)c4ccco4)C3c3cccc(O)c3)sc2c1 (stereo unspecified)	inactive
COc1ccc(CN2C(=O)C(C)S/C2=N/N=C/c2ccco2)cc1 (stereo unspecified)	inactive
CC(C[N+](C)(C)C)OC(N)=O (stereo unspecified)	inactive
O=C(Nc1ccccc1-c1nnn(CC(=O)N2CCN(c3ccccc3)CC2)n1)c1cccs1	inactive
Cc1c(C(=O)NC(=S)NCc2cccnc2)oc2ccccc12	-24.9 (active)
S=c1nc2ccccc2c2nc(-c3cccnc3)[nH]n12	inactive
CC(=O)OC(C)C[N+](C)(C)C (stereo unspecified)	-7.27 (active)
C/C(=N\NC(=O)c1cccnc1)c1ccc(-n2ccnc2)cc1	inactive
COc1cc(C)c(C)cc1S(=O)(=O)N1CCCc2ccccc21	-10.8 (active)
Cc1cccc(CC(=O)Nc2c3c(nn2-c2cccc(Cl)c2)CS(=O)C3)c1 (stereo unspecified)	inactive
CC(=O)C[C@H](O)CC(=O)[C@@H]1OC(=O)[C@@H](C)C/C=C\Cc2ccccc21	inactive
C/C(=N\NS(=O)(=O)c1cccc([N+](=O)[O-])c1)c1cc2ccccc2o1	inactive
COc1ccc(Cl)cc1NC(=O)Cn1nc(-c2ccc(C)cc2)n(C)c1=S	inactive
Cc1cc(=O)n2nc(N3CCCC(C(=O)NCc4ccc(Cl)cc4)C3)sc2n1 (stereo unspecified)	inactive
COc1ccc(-c2onc3ccc(C(C)=O)cc23)cc1	-5.14 (active)
COc1cccc(C(=O)N2CCC(n3nccc3NC(=O)C3CCOC3)CC2)c1 (stereo unspecified)	inactive
O=C1C(=O)N(c2ccccc2)c2ccccc21	inactive
CCN(CC)S(=O)(=O)c1ccc(NC(=O)c2cnc(C)cn2)cc1	inactive
CCCCCC(=O)NC(=S)NNC(=O)c1ccc([N+](=O)[O-])cc1	inactive
Cc1cc(S(=O)(=O)NCC(C)C)ccc1OCC(=O)NC1CC1	inactive
C#CCOCCOCCOCCNc1nc(N2CCN(C(=O)Cn3cc(CCO)nn3)CC2)nc(N2CCN(C(=O)Cn3cc(CCCN=C(N)N)nn3)CC2)n1	inactive
C#CCOCCOCCOCCNc1nc(N2CCN(C(=O)Cn3cc(CCO)nn3)CC2)nc(N2CCN(C(=O)[C@H](CCCCN)n3cc(CCCC)nn3)CC2)n1	inactive
CC(C)CCN1CCN(C/C=C/c2ccco2)CC1CCO (stereo unspecified)	-7.6 (active)
